The panel holds about 83,000 compounds, 20% with a hit somewhere; the sample as a whole holds those more often.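 Single-dose data. Exposure time 48 hours. Values below 10 considered active.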 A number with no mark means an inactive call. The source made the active and inactive calls.
What was measured:
Test in all cases: NCI-60 one-dose screen, 48 h (100 = growth as untreated, 0 = no growth, -100 = all killed)
Conditions in all cases: 10 µM unless noted
NCI-H23 lung = test system: NCI-H23 lung
NCI-H226 lung = test system: NCI-H226 lung
NCI-H322M lung = test system: NCI-H322M lung
HOP-62 NSCLC = test system: HOP-62 NSCLC
NCI-H460 lung = test system: NCI-H460 lung
HOP-92 NSCLC = test system: HOP-92 NSCLC
NCI-H522 lung = test system: NCI-H522 lung
A549/ATCC NSCLC = test system: A549/ATCC NSCLC
786-0 renal = test system: 786-0 renal
COLO 205 colon = test system: COLO 205 colon
DU-145 prostate = test system: DU-145 prostate
K-562 leukemia = test system: K-562 leukemia
MALME-3M melanoma = test system: MALME-3M melanoma
MDA-MB-231 breast = test system: MDA-MB-231 breast
RXF 393 renal = test system: RXF 393 renal
SF-268 CNS = test system: SF-268 CNS
SF-295 CNS = test system: SF-295 CNS
SF-539 CNS = test system: SF-539 CNS
UACC-257 melanoma = test system: UACC-257 melanoma
M14 melanoma = test system: M14 melanoma

| SMILES | growth (NCI-H23 lung) | growth (NCI-H226 lung) | growth (NCI-H322M lung) | growth (HOP-62 NSCLC) | growth (NCI-H460 lung) | growth (HOP-92 NSCLC) | growth (NCI-H522 lung) | growth (A549/ATCC NSCLC) | growth (786-0 renal) | growth (COLO 205 colon) | growth (DU-145 prostate) | growth (K-562 leukemia) | growth (MALME-3M melanoma) | growth (MDA-MB-231 breast) | growth (RXF 393 renal) | growth (SF-268 CNS) | growth (SF-295 CNS) | growth (SF-539 CNS) | growth (UACC-257 melanoma) | growth (M14 melanoma) |
| --- | --- | --- | --- | --- | --- | --- | --- | --- | --- | --- | --- | --- | --- | --- | --- | --- | --- | --- | --- | --- |
| O=C(O)/C=C(\c1nc2ccc([N+](=O)[O-])cc2[nH]1)c1cc(Cl)ccc1O | 4.9% (active) | 34.4% | 33.6% | 42.8% | 14.4% | 8.34% (active) | 2.47% (active) | 27% | 44% | 27.5% | 39.9% | 14.7% | 6.7% (active) | 13.1% | 39.1% | 32.2% | 21.6% | 26.3% | 17.8% | 25.8% |
| COc1ccc([C@@H]2[C@@H](Oc3ccccc3)C(=O)N2c2cc(OC)c(OC)c(OC)c2)cc1F | 16.5% | 41.5% | 33.4% | 14% | 7.22% (active) | 42% | -26.1% (active) | 13.4% | 5.88% (active) | -41.2% (active) | 9.48% (active) | 4.73% (active) | 65.5% | 12.4% | 3.39% (active) | 25.3% | 3.68% (active) | -21.1% (active) | 57.3% | 5.14% (active) |
| Clc1ccc(-c2nc(Br)cn3ccnc23)cc1 | 85.5% | 74.6% | 93% | 84.3% | 91.5% | 53.6% | 84.6% | 104% | 97.7% | 94.5% | 91% | 90.2% | 103% | 69.6% | 90.4% | 81.7% | 93.4% | 81.6% | 95.8% | 94.3% |
| CC(C)OC(=O)c1ccc([N+](=O)[O-])cc1 | 103% | 106% | 111% | 110% | 109% | 84.1% | 105% | 101% | 109% | 123% | 116% | 117% | 131% | 102% | 116% | 119% | – | 112% | 101% | 108% |
| COc1cccc(NC(=O)c2c(-c3ccccc3)c(-c3ccccc3)n[nH]c2=O)c1 | 101% | 100% | 111% | 102% | 98% | 112% | 89.2% | 100% | 97.6% | 110% | 106% | 81.9% | 101% | 102% | 103% | 105% | – | 101% | 97.9% | 103% |
| CCCCCCCCCCCCCCC(C(=O)OCC)C(=O)OCC | 105% | 93.3% | 104% | 105% | 109% | 105% | 92.6% | 109% | 115% | 115% | 110% | 121% | 92.8% | 101% | 113% | 110% | – | 105% | 106% | – |
| OC(c1cc2c(Cl)cc(Cl)cc2c2cc(C(F)(F)F)ccc12)C1CCCCN1 (stereo not drawn) | -77.5% (active) | -66% (active) | -69.7% (active) | -90% (active) | -73.6% (active) | -88.8% (active) | -83.9% (active) | -80.9% (active) | -67.6% (active) | -88.3% (active) | -94.5% (active) | -75.5% (active) | -44% (active) | -73% (active) | -90.9% (active) | -82.9% (active) | – | -81.5% (active) | -67.1% (active) | -82.3% (active) |
| N=C(N)c1ccc(-c2ccc(-c3cc(Cl)cc(Cl)c3)o2)nc1 | 3.49% (active) | 99.5% | -30.9% (active) | -72.7% (active) | -78.8% (active) | 73.3% | -67.4% (active) | -68.8% (active) | -64.9% (active) | -76.6% (active) | -91.9% (active) | -65.6% (active) | -58.9% (active) | -77.3% (active) | 67% | -67.1% (active) | – | -90.9% (active) | -81.1% (active) | – |

From PubChem BioAssay (NCI)
